Test results from PubChem BioAssay (Tox21).
Inconclusive results are not listed. Activity calls are given as the source filed them. The call rests on the fitted dose curve; in most records, active means well fitted cell-killing curve with a large enough effect in the repeat runs; inconclusive means weak or mixed curves, or effect the other way; inactive means flat fitted curve, though single readings scatter.

Test: cAMP Responsive Elements (CRE) small molecule antagonists, cell-based qHTS assay: qHTS cell viability counter screen (AID 2060913); further: nearly all actives have a fitted effect of over 40% in size
Conditions: CRE-bla HEK293T viability, CellTiter-Glo luminescence, 5 h; series mostly up to 92.4 µM; viability change, negative = cytotoxic: at the top concentration
Outline: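 Cytotoxicity counter screen multiplexed with the CRE-bla antagonist read: HEK293T cells in DMEM with dialyzed FBS and 25 mM HEPES were treated 3 hrs under 0.25 uM final NKH477, then viability measured by CellTiter-Glo luminescence.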
On the % scale 0 is the no-effect control and ±100 the full control effect.

| SMILES | viability change, negative = cytotoxic | Potency |
| --- | --- | --- |
| COC(=O)c1cc(Cl)c(NC(C)=O)cc1OC | -0.955% [at 42.5 µM] (inactive) |  |
| CC(C)=CCO |  | inactive |
| CCC=CC#N | 1.39% (inactive) |  |
| CCN[C@H]1CN(CCCOC)S(=O)(=O)c2sc(S(N)(=O)=O)cc21 | -5.16% [at 42.5 µM] (inactive) |  |
| CCN1CCCC1CNC(=O)c1cc(S(N)(=O)=O)ccc1OC (stereo not given) | -9.08% (inactive) |  |
| NC1(c2ccc(-c3nc4ccn5c(=O)[nH]nc5c4cc3-c3ccccc3)cc2)CCC1 | -11.2% [at 42.5 µM] (inactive) |  |
| CC(C)(C)C(=O)/C=C/c1ccc(Cl)cc1 | 2.2% (inactive) |  |
| CCCN1CCCC[C@H]1C(=O)Nc1c(C)cccc1C | 2.77% [at 42.5 µM] (inactive) |  |
| CNC(=S)NC | -1.24% (inactive) |  |
| CC(C)(C)OC(=O)N1C[C@@H](F)C[C@H]1C(=O)O | -23.2% (inactive) |  |
| CCN1CCN(c2cc3c(cc2F)c(=O)c(C(=O)O)cn3C2CC2)CC1 | 3% [at 42.5 µM] (inactive) |  |
| NNC(=O)c1cccc(C(=O)NN)c1 | -3.25% (inactive) |  |
| COc1cc(CCC(C)=O)ccc1O | 15.2% (inactive) |  |
| O=Cc1cc(O)ccc1Br | -12.3% (inactive) |  |
| CCCCCCOC(C)=O |  | inactive |
| Nc1ccn([C@H]2CC[C@@H](CO)O2)c(=O)n1 |  | inactive |
| CCCCNC(=O)NS(=O)(=O)c1ccc(C)cc1 |  | inactive |
| CC(=O)c1sc(C)nc1C | 4.21% (inactive) |  |
| CCCCCCO |  | inactive |
| O=C(O)c1cc2ccccc2nc1C(=O)O | -0.462% (inactive) |  |

| SMILES | viability change, negative = cytotoxic | Potency |
| --- | --- | --- |
| Cc1ccc(C=O)cc1 | 0.0148% [at 42.5 µM] (inactive) |  |
| CC(C)(O)c1ccccc1 | 1.22% (inactive) |  |
| O=C(O)/C=C/C(=O)O |  | inactive |
| CC(C)=NNC(N)=S | 15.9% (inactive) |  |
| C=CC(C)(CCC=C(C)C)OC(=O)/C=C/c1ccccc1 (stereo not given) | -11.8% (inactive) |  |
| Cc1cc(O)ccc1O | 17% (inactive) |  |
| Brc1ccc(Oc2ccc(Br)cc2)cc1 |  | inactive |
| CC(C)OC(=O)C(O)(CC(=O)O)CC(=O)O | 8.72% (inactive) |  |
| CCn1cc(C(=O)O)c(=O)c2cc(F)c(N3CCNCC3)nc21 | -0.0345% [at 42.5 µM] (inactive) |  |
| O=C1CCCCCCCCCCCCCCO1 | 3.21% (inactive) |  |
| CC(=O)OCCOCCOCCOC(C)=O |  | inactive |
| N#CSc1ccc(N)c([N+](=O)[O-])c1 | 7.37% (inactive) |  |
| Cc1ccc(C(C)c2ccc(C)c(C)c2)cc1C | -10.2% (inactive) |  |
| CC(C)C[C@H](NC(=O)OCC1c2ccccc2-c2ccccc21)C(=O)O | -1.5% (inactive) |  |
| CCOC(=O)CC#N | -6.14% (inactive) |  |
| NC(=O)c1ccc(N)cc1 | 1.75% (inactive) |  |
| SC1CCCCC1 | -5.15% (inactive) |  |
| Nc1ccc(NCCO)c([N+](=O)[O-])c1 | 1.52% (inactive) |  |
| O=C(/C=C/c1ccccc1)OCc1ccccc1 |  | inactive |
| CC(C)n1nc(-c2cc3cc(O)ccc3[nH]2)c2c(N)ncnc21 | -5.68% [at 42.5 µM] (inactive) |  |
